# Tests used:
# Assay in all cases: DAPPL (digital affinity profiling via proximity ligation, sequencing); 10 mM Tris-HCl pH 7.5, 50 mM NaCl, 1 mM DTT, 4% glycerol, room temperature, 30 min; GST-TFs on glutathione beads, 16-mer random dsDNA library, 0.1% formaldehyde crosslink after washing; high values mean tight binding
# FEV = biological target: T1, FEV (Homo sapiens, UniProt Q99581 1-238); conditions: protein: recombinant; tags: N-terminal GST; dsDNA, one strand shown
# T1 sequence: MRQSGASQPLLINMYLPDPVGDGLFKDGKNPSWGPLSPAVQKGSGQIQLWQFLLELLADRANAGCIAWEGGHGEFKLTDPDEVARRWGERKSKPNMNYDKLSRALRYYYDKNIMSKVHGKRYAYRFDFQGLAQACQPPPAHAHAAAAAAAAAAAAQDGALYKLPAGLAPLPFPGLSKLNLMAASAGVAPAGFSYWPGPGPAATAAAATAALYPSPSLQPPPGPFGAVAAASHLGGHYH
# Method in brief: (§1)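 Binding signal is defined as a hexamer's read frequency for one factor over its frequency for the tag-only sample. To obtain reads, GST-fused human transcription factors were expressed in yeast, captured on glutathione beads, barcoded with DNA and pooled with that sample. Pools met 200 nmole of a 16-mer random double-stranded DNA library in Tris/NaCl/DTT/glycerol buffer for 30 min at room temperature before washing, 0.1% formaldehyde crosslinking, proximity ligation (BsaI/T4 ligase, 1 h, 37 °C), PCR and Illumina NextSeq500 sequencing.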
# ETV5 = ETV5 (Homo sapiens, UniProt P41161 1-510); conditions: protein: recombinant; tags: N-terminal GST; dsDNA, one strand shown
# Chain of ETV5 (P41161 whole entry): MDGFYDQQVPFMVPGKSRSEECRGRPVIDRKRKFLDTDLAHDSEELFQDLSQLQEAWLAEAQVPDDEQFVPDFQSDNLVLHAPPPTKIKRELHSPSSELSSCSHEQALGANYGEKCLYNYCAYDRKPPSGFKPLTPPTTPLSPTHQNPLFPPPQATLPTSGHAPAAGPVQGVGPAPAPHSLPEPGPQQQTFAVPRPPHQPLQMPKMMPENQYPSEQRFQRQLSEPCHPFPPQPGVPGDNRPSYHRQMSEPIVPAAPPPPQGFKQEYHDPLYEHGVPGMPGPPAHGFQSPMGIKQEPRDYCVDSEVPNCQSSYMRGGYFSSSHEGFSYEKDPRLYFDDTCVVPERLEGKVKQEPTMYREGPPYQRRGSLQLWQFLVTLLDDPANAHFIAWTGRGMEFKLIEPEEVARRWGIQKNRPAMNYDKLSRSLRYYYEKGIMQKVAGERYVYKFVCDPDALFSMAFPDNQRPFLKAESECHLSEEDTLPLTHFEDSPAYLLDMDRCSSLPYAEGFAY
# Method in brief: as §1
# HSF1 = HSF1 (Homo sapiens, UniProt Q00613 1-529); conditions: protein: recombinant; tags: N-terminal GST; chain copies: 3; dsDNA, one strand shown
# Chain of HSF1 (Q00613 whole entry): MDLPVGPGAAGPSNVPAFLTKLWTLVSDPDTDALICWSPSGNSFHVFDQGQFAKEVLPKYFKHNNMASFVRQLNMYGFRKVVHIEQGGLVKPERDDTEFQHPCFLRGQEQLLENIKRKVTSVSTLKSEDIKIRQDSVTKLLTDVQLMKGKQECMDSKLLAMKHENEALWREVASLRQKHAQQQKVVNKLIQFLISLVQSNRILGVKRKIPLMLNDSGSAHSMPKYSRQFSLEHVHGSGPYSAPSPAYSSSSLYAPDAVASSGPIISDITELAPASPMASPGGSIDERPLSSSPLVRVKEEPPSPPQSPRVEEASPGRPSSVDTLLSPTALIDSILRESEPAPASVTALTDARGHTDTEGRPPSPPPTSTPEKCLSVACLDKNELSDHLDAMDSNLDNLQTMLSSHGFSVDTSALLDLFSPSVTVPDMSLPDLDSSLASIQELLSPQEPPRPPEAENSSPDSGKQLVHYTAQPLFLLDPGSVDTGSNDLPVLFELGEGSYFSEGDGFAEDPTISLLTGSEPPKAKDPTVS
# Method in brief: as §1
# SPIC = biological target: T2, SPIC (Homo sapiens, UniProt Q8N5J4 1-248); conditions: protein: recombinant; tags: N-terminal GST; dsDNA, one strand shown
# T2 sequence: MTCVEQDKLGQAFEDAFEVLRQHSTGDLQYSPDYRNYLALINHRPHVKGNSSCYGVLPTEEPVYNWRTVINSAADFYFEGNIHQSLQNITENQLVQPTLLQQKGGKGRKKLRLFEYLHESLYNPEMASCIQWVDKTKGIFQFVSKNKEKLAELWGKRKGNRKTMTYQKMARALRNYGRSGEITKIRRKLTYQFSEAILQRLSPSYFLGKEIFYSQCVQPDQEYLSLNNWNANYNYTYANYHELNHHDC
# Method in brief: as §1
# ELF4 = ELF4 (Homo sapiens, UniProt Q99607 1-663); conditions: protein: recombinant; tags: N-terminal GST; dsDNA, one strand shown
# Chain of ELF4 (Q99607 whole entry): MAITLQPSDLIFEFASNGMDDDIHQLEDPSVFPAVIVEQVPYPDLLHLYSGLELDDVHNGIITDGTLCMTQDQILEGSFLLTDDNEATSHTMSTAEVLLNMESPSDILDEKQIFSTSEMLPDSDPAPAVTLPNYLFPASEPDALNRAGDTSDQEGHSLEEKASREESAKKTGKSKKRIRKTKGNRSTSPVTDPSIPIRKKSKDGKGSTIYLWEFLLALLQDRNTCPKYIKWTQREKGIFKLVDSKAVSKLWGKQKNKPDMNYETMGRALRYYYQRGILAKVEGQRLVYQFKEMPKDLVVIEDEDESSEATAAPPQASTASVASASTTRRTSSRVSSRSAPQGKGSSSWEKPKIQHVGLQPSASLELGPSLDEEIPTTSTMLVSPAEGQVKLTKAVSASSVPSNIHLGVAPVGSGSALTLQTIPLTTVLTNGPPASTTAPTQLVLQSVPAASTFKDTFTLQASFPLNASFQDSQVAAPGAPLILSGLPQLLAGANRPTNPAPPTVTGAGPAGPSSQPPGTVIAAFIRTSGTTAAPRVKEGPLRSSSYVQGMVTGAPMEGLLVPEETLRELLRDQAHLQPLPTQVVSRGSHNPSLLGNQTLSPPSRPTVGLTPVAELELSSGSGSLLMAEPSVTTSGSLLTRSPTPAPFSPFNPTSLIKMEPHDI
# Method in brief: as §1
# ELK4 = biological target: T3, ELK4 (Homo sapiens, UniProt P28324-2 1-405); conditions: protein: recombinant; tags: N-terminal GST; dsDNA, one strand shown
# T3 sequence: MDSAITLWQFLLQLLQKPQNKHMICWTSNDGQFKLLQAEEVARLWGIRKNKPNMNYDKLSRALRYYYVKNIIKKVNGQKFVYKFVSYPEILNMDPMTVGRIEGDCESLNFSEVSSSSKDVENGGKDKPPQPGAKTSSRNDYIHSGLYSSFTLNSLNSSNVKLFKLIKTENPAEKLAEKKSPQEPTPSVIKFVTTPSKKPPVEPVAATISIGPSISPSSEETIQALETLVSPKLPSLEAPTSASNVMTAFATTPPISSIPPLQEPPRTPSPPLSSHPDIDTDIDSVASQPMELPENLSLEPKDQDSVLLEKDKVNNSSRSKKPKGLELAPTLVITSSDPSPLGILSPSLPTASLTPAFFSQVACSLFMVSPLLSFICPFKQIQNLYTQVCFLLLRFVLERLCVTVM
# Method in brief: as §1
# ETV2 = biological target: T4, ETV2 (Homo sapiens, UniProt O00321 1-342); conditions: protein: recombinant; tags: N-terminal GST; dsDNA, one strand shown
# T4 sequence: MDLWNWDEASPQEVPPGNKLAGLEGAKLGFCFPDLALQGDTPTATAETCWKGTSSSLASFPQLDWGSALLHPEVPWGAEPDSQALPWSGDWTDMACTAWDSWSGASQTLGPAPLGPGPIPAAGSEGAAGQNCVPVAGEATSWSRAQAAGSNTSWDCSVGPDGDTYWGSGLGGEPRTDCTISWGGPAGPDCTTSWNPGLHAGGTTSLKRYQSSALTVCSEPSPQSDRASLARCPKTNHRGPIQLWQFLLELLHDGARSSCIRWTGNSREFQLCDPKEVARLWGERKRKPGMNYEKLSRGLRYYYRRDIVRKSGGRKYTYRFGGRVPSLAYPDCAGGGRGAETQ
# Method in brief: as §1
# ELF3 = biological target: T5, ELF3 (Homo sapiens, UniProt P78545 1-371); conditions: protein: recombinant; tags: N-terminal GST; dsDNA, one strand shown
# T5 sequence: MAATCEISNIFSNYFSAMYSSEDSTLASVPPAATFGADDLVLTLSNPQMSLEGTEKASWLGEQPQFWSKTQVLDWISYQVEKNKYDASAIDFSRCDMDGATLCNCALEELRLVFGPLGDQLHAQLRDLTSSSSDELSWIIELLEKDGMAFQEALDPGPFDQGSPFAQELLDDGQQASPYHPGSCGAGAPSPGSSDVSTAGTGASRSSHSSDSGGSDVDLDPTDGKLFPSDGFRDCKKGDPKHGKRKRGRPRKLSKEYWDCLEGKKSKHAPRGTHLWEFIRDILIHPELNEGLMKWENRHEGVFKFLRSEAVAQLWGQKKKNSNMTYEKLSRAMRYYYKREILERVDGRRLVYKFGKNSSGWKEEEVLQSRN
# Method in brief: as §1
# CRX = CRX (Homo sapiens, UniProt O43186 1-299); conditions: protein: recombinant; tags: N-terminal GST; dsDNA, one strand shown
# Chain of CRX (O43186 whole entry): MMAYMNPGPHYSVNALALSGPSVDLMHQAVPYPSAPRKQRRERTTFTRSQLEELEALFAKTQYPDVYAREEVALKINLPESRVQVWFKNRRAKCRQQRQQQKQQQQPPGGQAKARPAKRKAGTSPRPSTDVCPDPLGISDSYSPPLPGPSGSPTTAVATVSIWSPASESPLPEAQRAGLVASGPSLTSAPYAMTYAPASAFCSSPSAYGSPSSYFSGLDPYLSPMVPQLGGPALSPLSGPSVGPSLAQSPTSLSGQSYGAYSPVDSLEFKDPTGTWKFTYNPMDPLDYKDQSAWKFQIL
# Method in brief: as §1
# ETV1 = ETV1 (Homo sapiens, UniProt P50549 1-477); conditions: protein: recombinant; tags: N-terminal GST; dsDNA, one strand shown
# Chain of ETV1 (P50549 whole entry): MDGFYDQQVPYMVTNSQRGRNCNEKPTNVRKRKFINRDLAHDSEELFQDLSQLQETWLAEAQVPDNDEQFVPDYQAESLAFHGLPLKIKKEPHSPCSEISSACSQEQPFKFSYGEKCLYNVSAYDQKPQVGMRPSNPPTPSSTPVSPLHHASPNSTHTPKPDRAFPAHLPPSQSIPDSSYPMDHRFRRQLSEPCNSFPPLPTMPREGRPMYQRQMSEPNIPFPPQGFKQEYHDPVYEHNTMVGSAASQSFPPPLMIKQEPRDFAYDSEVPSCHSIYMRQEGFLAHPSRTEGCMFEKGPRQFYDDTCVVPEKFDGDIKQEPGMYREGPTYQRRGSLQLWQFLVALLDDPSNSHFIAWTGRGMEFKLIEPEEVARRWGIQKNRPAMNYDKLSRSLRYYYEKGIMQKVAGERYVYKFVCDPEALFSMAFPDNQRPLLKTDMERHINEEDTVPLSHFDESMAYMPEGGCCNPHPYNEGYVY
# Method in brief: as §1
# ERF = biological target: T6, ERF (Homo sapiens, UniProt P50548 1-548); conditions: protein: recombinant; tags: N-terminal GST; dsDNA, one strand shown
# T6 sequence: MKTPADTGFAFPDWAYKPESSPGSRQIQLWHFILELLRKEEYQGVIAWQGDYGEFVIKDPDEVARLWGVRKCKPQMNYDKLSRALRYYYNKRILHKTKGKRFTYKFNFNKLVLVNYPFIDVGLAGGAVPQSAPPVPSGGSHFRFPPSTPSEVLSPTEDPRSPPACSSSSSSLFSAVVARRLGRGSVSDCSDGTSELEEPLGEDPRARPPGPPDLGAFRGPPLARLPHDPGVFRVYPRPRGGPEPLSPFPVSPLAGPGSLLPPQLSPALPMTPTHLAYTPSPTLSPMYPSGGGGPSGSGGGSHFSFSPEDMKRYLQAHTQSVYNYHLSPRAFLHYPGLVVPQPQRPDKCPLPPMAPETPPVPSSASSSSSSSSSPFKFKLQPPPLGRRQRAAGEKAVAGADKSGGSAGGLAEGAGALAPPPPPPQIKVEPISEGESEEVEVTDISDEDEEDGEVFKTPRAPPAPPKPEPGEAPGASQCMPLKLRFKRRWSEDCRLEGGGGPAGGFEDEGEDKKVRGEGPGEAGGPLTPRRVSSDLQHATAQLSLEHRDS
# Method in brief: as §1
# ETV3L = biological target: T7, ETV3L (Homo sapiens, UniProt Q6ZN32 1-361); conditions: protein: recombinant; tags: N-terminal GST; dsDNA, one strand shown
# T7 sequence: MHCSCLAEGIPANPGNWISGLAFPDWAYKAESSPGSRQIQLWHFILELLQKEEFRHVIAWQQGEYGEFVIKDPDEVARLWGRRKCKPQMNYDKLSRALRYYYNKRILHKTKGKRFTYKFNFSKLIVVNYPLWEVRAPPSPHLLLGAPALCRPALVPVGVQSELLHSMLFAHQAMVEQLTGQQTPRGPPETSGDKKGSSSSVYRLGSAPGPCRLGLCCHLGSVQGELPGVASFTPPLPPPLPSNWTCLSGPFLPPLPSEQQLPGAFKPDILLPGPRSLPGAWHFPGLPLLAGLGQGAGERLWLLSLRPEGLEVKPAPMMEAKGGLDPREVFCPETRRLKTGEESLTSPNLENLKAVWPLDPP
# Method in brief: as §1
# ETS2 = biological target: T8, ETS2 (Homo sapiens, UniProt P15036 1-469); conditions: protein: recombinant; tags: N-terminal GST; dsDNA, one strand shown
# T8 sequence: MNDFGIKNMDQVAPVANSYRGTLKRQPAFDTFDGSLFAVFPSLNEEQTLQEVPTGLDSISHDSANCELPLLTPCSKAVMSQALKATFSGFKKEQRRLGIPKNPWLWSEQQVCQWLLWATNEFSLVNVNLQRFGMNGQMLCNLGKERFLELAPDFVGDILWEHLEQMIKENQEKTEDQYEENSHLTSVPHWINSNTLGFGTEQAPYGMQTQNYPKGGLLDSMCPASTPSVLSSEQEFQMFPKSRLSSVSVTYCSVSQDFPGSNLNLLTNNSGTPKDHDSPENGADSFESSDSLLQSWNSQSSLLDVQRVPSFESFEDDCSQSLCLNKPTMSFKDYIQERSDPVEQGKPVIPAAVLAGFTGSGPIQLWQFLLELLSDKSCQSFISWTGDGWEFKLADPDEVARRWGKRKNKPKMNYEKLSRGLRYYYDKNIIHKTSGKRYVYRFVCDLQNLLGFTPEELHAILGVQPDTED
# Method in brief: as §1
# SPDEF = biological target: T9, SPDEF (Homo sapiens, UniProt O95238 1-335); conditions: protein: recombinant; tags: N-terminal GST; dsDNA, one strand shown
# T9 sequence: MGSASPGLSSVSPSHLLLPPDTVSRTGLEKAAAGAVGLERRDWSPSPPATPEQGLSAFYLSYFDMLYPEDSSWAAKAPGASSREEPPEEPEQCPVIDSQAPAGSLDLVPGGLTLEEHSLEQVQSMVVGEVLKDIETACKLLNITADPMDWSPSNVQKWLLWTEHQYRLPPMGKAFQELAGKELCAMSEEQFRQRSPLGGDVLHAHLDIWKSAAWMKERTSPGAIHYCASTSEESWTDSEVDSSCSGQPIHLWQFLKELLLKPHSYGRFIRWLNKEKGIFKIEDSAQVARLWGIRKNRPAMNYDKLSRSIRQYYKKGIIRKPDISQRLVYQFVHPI
# Method in brief: as §1
# ETV7 = biological target: T10, ETV7 (Homo sapiens, UniProt Q9Y603 1-341); conditions: protein: recombinant; tags: N-terminal GST; dsDNA, one strand shown
# T10 sequence: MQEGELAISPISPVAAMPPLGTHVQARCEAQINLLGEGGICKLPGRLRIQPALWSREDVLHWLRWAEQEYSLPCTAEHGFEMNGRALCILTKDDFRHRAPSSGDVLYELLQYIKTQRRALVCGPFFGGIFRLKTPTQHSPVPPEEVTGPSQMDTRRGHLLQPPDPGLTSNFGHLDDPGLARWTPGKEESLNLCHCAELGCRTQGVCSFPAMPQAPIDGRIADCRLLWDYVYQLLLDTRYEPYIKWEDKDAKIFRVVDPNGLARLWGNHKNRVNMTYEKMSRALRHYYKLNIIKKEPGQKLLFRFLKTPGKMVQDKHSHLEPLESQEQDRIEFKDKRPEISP
# Method in brief: as §1
# ELF5 = biological target: T11, ELF5 (Homo sapiens, UniProt Q9UKW6-2 1-255); conditions: protein: recombinant; tags: N-terminal GST; dsDNA, one strand shown
# T11 sequence: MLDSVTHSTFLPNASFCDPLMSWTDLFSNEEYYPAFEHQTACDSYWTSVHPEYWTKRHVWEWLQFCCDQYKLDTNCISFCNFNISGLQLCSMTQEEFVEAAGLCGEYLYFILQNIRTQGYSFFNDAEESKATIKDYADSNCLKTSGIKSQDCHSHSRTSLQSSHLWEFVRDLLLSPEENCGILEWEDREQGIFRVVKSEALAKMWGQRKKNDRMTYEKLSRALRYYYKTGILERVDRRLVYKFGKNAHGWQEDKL
# Method in brief: as §1
# ETV3 = biological target: T12, ETV3 (Homo sapiens, UniProt P41162-2 1-143); conditions: protein: recombinant; tags: N-terminal GST; dsDNA, one strand shown
# T12 sequence: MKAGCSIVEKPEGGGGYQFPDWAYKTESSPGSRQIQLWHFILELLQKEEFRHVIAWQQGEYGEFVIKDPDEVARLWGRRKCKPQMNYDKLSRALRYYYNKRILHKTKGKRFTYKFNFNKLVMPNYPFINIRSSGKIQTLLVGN
# Method in brief: as §1
# ETV6 = ETV6 (Homo sapiens, UniProt P41212 1-452); conditions: protein: recombinant; tags: N-terminal GST; dsDNA, one strand shown
# Chain of ETV6 (P41212 whole entry): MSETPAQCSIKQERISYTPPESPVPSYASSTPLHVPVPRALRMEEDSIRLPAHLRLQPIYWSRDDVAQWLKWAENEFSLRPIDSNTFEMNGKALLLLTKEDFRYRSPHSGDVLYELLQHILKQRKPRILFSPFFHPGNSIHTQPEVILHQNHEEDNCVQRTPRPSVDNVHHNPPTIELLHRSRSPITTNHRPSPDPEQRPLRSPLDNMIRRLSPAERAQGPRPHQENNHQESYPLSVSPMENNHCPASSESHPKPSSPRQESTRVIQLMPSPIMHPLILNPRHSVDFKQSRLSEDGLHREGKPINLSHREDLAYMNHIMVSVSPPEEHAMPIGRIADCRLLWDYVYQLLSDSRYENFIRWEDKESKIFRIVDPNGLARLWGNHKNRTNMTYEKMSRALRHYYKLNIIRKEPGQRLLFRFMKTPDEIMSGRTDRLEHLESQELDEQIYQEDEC
# Method in brief: as §1
sequence,measurement,setting,value
CCAATT,binding signal,FEV,"1.23 fold enrichment (6-mer frequency, TF over GST control)"
same,binding signal,ETV5,"1.26 fold enrichment (6-mer frequency, TF over GST control)"
same,binding signal,HSF1,"1.09 fold enrichment (6-mer frequency, TF over GST control)"
same,binding signal,SPIC,"1.31 fold enrichment (6-mer frequency, TF over GST control)"
same,binding signal,ELF4,"1.32 fold enrichment (6-mer frequency, TF over GST control)"
same,binding signal,ELK4,"1.09 fold enrichment (6-mer frequency, TF over GST control)"
same,binding signal,ETV2,"1.27 fold enrichment (6-mer frequency, TF over GST control)"
same,binding signal,ELF3,"1.39 fold enrichment (6-mer frequency, TF over GST control)"
same,binding signal,CRX,"1.05 fold enrichment (6-mer frequency, TF over GST control)"
same,binding signal,ETV1,"1.26 fold enrichment (6-mer frequency, TF over GST control)"
same,binding signal,ERF,"1.23 fold enrichment (6-mer frequency, TF over GST control)"
same,binding signal,ETV3L,"1.24 fold enrichment (6-mer frequency, TF over GST control)"
same,binding signal,ETS2,"1.25 fold enrichment (6-mer frequency, TF over GST control)"
same,binding signal,SPDEF,"1.19 fold enrichment (6-mer frequency, TF over GST control)"
same,binding signal,ETV7,"1.21 fold enrichment (6-mer frequency, TF over GST control)"
same,binding signal,ELF5,"1.14 fold enrichment (6-mer frequency, TF over GST control)"
same,binding signal,ETV3,"1.23 fold enrichment (6-mer frequency, TF over GST control)"
same,binding signal,ETV6,"1.24 fold enrichment (6-mer frequency, TF over GST control)"

# — PMC7862700, “An all-to-all approach to the identification of sequence-specific readers for epigenetic DNA modifications on cytosine”
